# Reference: PubChem BioAssay AID588492 (Sanford-Burnham Center for Chemical Genomics, 2011)
# Among all 360,000 compounds or so, about 2,300 (0.64%) were called active. Only a selection was taken, and actives are over-represented in it overall. Unmarked numbers belong to inactive results.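 Rule for the calls: active = compounds giving at least 50% protection of heart cells from peroxide-induced death in the single-dose screen, raw or plate-pattern-corrected value; inactive = the rest.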
# Assay: H9c2 cardiomyocyte survival under peroxide injury – uHTS, H9c2 cells, ATPLite luminescence, primary screen (AID 588492);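 note: 0% = DMSO wells with peroxide and 100% = DMSO wells without peroxide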
# Settings: H9c2 cardiomyocytes, 2 h, at 20 µM, stronger effect = higher value
row,SMILES,protection from H2O2 cell death
1,O=C(Nc1nnc([C@H]2C[C@H](O)[C@@H](CO)O2)s1)c1cccc(Cl)c1,3%
2,CCC1(CC)NC(=O)N(CC(=O)OCC(=O)Nc2ccc(C(F)(F)F)cc2)C1=O,4.8%
3,Clc1ccc(C2=CSC3=Nc4cccc5cccc(c45)N23)cc1,-4.9%
4,Cc1nn(-c2ccccc2)c(C)c1/C=N/NC(=O)CSc1nc2ccccc2c(=O)n1-c1ccccc1,22.5%
5,CC(=O)c1cccc(-c2cnc3c(NC=O)cc(-c4ccccc4Oc4ccccc4)cn23)c1,-13.2%
6,Cc1nc(NC(=O)c2ccc3c(c2)OCCO3)ccc1Br,-4.4%
7,O=C(Cn1cnc2ccccc21)Nc1ccccc1-c1ccccc1,-5.3%
8,CO/N=C(/CS(=O)(=O)c1ccc(Br)cc1)c1ccc(OC)cc1,-11.9%
9,CC(=O)c1cccc(-c2cnc3c(NC=O)cc(-c4cccc(C(=O)N(C)C)c4)cn23)c1,73.1% (active)
10,CC(C)c1nnc(NC(=O)CCC(=O)N2CCN(c3cccc(Cl)c3)CC2)s1,-2.1%
11,Cn1c2c(c(=O)n(C)c1=O)C(c1cccc([N+](=O)[O-])c1)Nc1ccccc1O2 (stereo not drawn),61.2% (active)
12,CC(=O)NC(c1cccs1)c1cc(Br)c2cccnc2c1O (stereo not drawn),43.4%
13,Cc1ccccc1N(C(=O)CNC(=O)c1cccs1)C(C(=O)NC1CCCC1)c1ccncc1 (stereo not drawn),1.9%
14,Cc1nc2c(-c3ccc(F)cc3)c(C)nn2c(C)c1CCC(=O)NCc1ccco1,2.6%
15,O=C(N/N=C/c1sc(N2CCCCC2)nc1-c1cccs1)c1cccnc1,56.3% (active)
16,COc1cccc(N2CC(C(=O)NCc3n[nH]c(=O)c4ccccc34)CC2=O)c1 (stereo not drawn),50.2% (active)
17,CN(C)c1nc(NN)nc(Nc2ccc(F)cc2)n1,-2.7%
18,CC(C)(C)c1ccc(NC(=O)COC(=O)CCc2nc3ccccc3c(=O)[nH]2)cc1,36.5%
19,CN=c1scc(-c2cc(OC)ccc2OC)n1/N=C/c1c(C)[nH]c2ccccc12,0.4%
20,C[C@@H]1Cn2cnc(C(=O)Nc3ccc(CNC(=O)OC(C)(C)C)cc3)c2C(=O)N1,-12.9%
21,O=C(COc1ccccc1O)NC1CCCC1,-0.6%
22,O=C(NCCc1ccccc1)/C(=C\c1ccc([N+](=O)[O-])cc1)NC(=O)c1ccccc1,16.6%
23,COc1ccc(-c2cc(C(=O)N(C)Cc3ccc(OC)c(OC)c3OC)c3ccccc3n2)cc1OC,67.1% (active)
24,CCOC(=O)c1cc(-c2nnc(-c3cc(OC)c(OC)c(OC)c3)o2)c(C)nc1C,119% (active)
25,CC(=O)Nc1cccc(-c2cc(NC=O)c3ncc(-c4ccc(F)c(Cl)c4)n3c2)c1,47.5%
26,COc1ccc2c(c1)C(NS(=O)(=O)OCC(Cl)(Cl)Cl)CCC2 (stereo not drawn),-4.5%
27,COc1ccccc1C(=O)NC(CCSC)C(=O)NNC(=O)c1ccccc1C (stereo not drawn),4.9%

row,SMILES,protection from H2O2 cell death
1,COc1ccc2c(c1)c(=Cc1ccc(N(C)C)cc1)c1cc(-c3ccccc3)[n+](C)n12,-20%
2,Cc1cc(NC(=O)OC(C)C)ccc1-c1ccc(NC(=O)OC(C)C)cc1C,0.3%
3,c1ccc(-c2cc(-c3nnc4sc(-c5ccccn5)nn34)[nH]n2)cc1,63.3% (active)
4,COc1ccc(Cl)cc1NC(=O)CCS(=O)(=O)c1cc2c(cc1C)NC(=O)CO2,54.6% (active)
5,COc1ccc(Cl)cc1S(=O)(=O)N1CCN(CC(=O)C(C)(C)C)CC1,-8.8%
6,CCNC(=O)c1sccc1-n1cccc1,5%
7,O=C(Nc1ccc(Cl)cc1)c1csc([C@H]2C[C@H](O)[C@@H](CO)O2)n1,-8.3%
8,COc1ccccc1OCC(=O)Nc1ccccc1C(=O)NC1CC1,4.6%
9,COc1ccc(C(=O)Nc2ccc(C(=O)NCC3CCCO3)cc2)c(OC)c1OC (stereo not drawn),10.2%
10,COc1cc(/C=N/NC(=O)c2cccnc2)ccc1OC(=O)c1cccc(Br)c1,27.2%
11,COc1ccc(OC)c(Nc2nc(-c3ccc(O)c(O)c3)cs2)c1,52% (active)
12,COc1cccc(/C=C/C(=O)OCC(=O)N2CCN(c3ccccc3)CC2)c1,2%
13,CC(C)(C)OC(=O)C[C@@H]1C/C=C\C[C@@H](CC(=O)N[C@H](CO)Cc2ccccc2)C(=O)NCCOC1=O,12.4%
14,O=C(NCC(=O)N(CC1CCCO1)C(C(=O)NC1CCCCC1)c1ccccc1)c1ccco1 (stereo not drawn),2.8%
15,CCOCCCNC(=O)C(NC(=O)c1ccc(=O)[nH]c1)c1ccc(Cl)cc1 (stereo not drawn),-7.9%
16,Cc1c(Cl)c([N+](=O)[O-])nn1CCCC(=O)NC(C)c1ccccc1 (stereo not drawn),5.3%
17,COc1ccc(C(C(=O)NCc2ccccc2)N(Cc2cccs2)C(=O)c2cnccn2)cc1 (stereo not drawn),79.8% (active)
18,COc1ccc(C(=O)NNC(=O)c2cc(C)[nH]n2)cc1,7.7%
19,COc1ccccc1OCCn1c(SCC(N)=O)nc2ccccc21,3.9%
20,O=C1OCCC1=COCCCCOC=C1CCOC1=O,3%
21,Cc1ccc(OCCOCCOc2ccc(Br)cc2/C=N\NC(=O)c2ccncc2)cc1,6.5%
22,Cc1occc1C(=O)N/N=C/c1ccc(-c2cccc([N+](=O)[O-])c2)o1,16.2%
23,CCOc1cc(N2CCOCC2)c(OCC)cc1NC(=O)COc1cccc2cccnc12,50.1% (active)
24,O=C(NCCN1C(=O)S/C(=C\c2cccnc2)C1=O)c1ccc(S(=O)(=O)N2CCCC2)cc1,0.9%
25,Cc1ccc(S(=O)(=O)Oc2ccc(/C=N/NC(=O)c3ccncc3)cc2)cc1,2.7%
26,CC(C)c1cc(N=O)cc(C(C)C)c1O,-7%
